{
  "source": "PubChem BioAssay (NCATS)",
  "note": "Results filed as inconclusive are left out. Entries that show only a call come without a potency. Active and inactive are the calls of the source. Calls come from the whole dose curve; as a rule, active = well fitted cell-killing curve with a large enough effect; inconclusive = small, poorly fitted or top-dose-only effect; inactive = no such curve, though single readings can be large or run the other way. Potency is the fitted concentration of half-maximal effect.",
  "data": [
    {"assay": "qHTS of pediatric cancer cell lines to identify multiple opportunities for drug repurposing: Primary screen for OHS-50 cells (AID 1347103); note: nearly all actives have a fitted effect of over 40% in size", "details": "OHS-50 osteosarcoma viability, CellTiter-Glo luminescence, 48 h; series mostly up to 57.3 µM", "outline": "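Cells (500-1,000/well) rested 5 h, then received compounds for 48 h; metabolically active cells were measured by CellTiter-Glo luminescence. Final concentrations spanned up to 46 µM (MIPE, 11-point) or 0.59 nM-46 µM (NPC, 8-point) in primary screens, 11-point in follow-ups.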", "values": [
      {"compound": "Cc1onc(-c2c(Cl)cccc2Cl)c1C(=O)Cl", "Potency": "inactive"},
      {"compound": "CCOC(=O)Oc1ccc(CCNC(=O)[C@H](CCSC)NC(C)=O)cc1OC(=O)OCC", "Potency": "inactive"},
      {"compound": "O=[N+]([O-])c1nccn1CO[C@@H](CO)[C@H](O)CO", "Potency": "inactive"},
      {"compound": "NS(=O)(=O)c1ccc(N2CCCCS2(=O)=O)cc1", "Potency": "inactive"},
      {"compound": "O=C(O)CCC(=O)OC[C@@H](NC(=O)C(Cl)Cl)[C@H](O)c1ccc([N+](=O)[O-])cc1", "Potency": "inactive"},
      {"compound": "CC(=O)c1ccc(O)c(C(N)=O)c1", "Potency": "inactive"},
      {"compound": "O=C1c2ccccc2CCc2ccccc21", "Potency": "inactive"},
      {"compound": "CCOC(=O)c1ccc(NC(=O)CN2CCCCC2)cc1", "Potency": "inactive"},
      {"compound": "Cc1c(F)cc2c(=O)c(C(=O)O)cn3c2c1CCC3C", "note": "(centres undefined)", "Potency": "inactive"},
      {"compound": "CC(C)(C)NCC(O)COc1ccccc1OCC1CCCO1", "note": "(centres undefined)", "Potency": "inactive"},
      {"compound": "Cc1ccc(O)cc1", "Potency": "inactive"},
      {"compound": "CCCCC(CC)CNC(=O)CC(C)OC(=O)CCC(=O)O", "note": "(centres undefined)", "Potency": "inactive"},
      {"compound": "CCN(CC)CC(=O)OCC(=O)[C@@]1(O)CC[C@H]2[C@@H]3CCC4=CC(=O)CC[C@]4(C)[C@H]3[C@@H](O)C[C@@]21C", "Potency": "inactive"},
      {"compound": "OCCCc1ccccc1", "Potency": "inactive"},
      {"compound": "O=C(CCCCC(=O)Nc1c(I)cc(I)c(C(=O)O)c1I)Nc1c(I)cc(I)c(C(=O)O)c1I", "Potency": "inactive"},
      {"compound": "Cc1cccc(OCC(O)CNC(C)(C)C)c1C", "note": "(centres undefined)", "Potency": "inactive"},
      {"compound": "Cc1ccc(C(=O)C(=O)O)cc1C", "Potency": "inactive"},
      {"compound": "CC(=O)Nc1c(I)c(NC(C)=O)c(I)c(C(=O)O)c1I", "Potency": "inactive"},
      {"compound": "CC(C)(Oc1ccc(Cl)cc1)C(=O)OCCCOC(=O)C(C)(C)Oc1ccc(Cl)cc1", "Potency": "inactive"},
      {"compound": "O=C(CO)[C@@H](O)[C@H](O)[C@@H](O)CO", "Potency": "inactive"},
      {"compound": "CCOC(=O)O[C@]1(C(=O)OCCl)CC[C@H]2[C@@H]3CCC4=CC(=O)C=C[C@]4(C)[C@H]3[C@@H](O)C[C@@]21C", "Potency": "inactive"},
      {"compound": "C[C@H]1C[C@H](O)c2ccsc2S1(=O)=O", "Potency": "inactive"},
      {"compound": "CCN(CC)CC(=O)Oc1ccc(NC(C)=O)cc1", "Potency": "inactive"},
      {"compound": "COC(=O)c1cc(Cl)c(NC(C)=O)cc1OC", "Potency": "inactive"},
      {"compound": "C[N+]1(C)CCC(OC(=O)C(O)(c2ccccc2)C2CCCC2)C1", "note": "(centres undefined)", "Potency": "inactive"},
      {"compound": "CCOC(=O)C(O)c1ccccc1", "note": "(centres undefined)", "Potency": "inactive"},
      {"compound": "CCN1CCCC1CN", "note": "(centres undefined)", "Potency": "inactive"},
      {"compound": "Cc1cc2nc3ccc(=[N+](C)C)cc-3sc2cc1N", "Potency": "3.89 µM (active)"},
      {"compound": "CCOC(=O)OCC/C(SC(=O)OCC)=C(\\C)N(C=O)Cc1cnc(C)nc1N", "Potency": "inactive"},
      {"compound": "CCN(CC)CCN", "Potency": "inactive"},
      {"compound": "CC(C)(C)c1nnc(NS(=O)(=O)c2ccccc2)s1", "Potency": "inactive"},
      {"compound": "CC(C)C(=O)Nc1cccc(C(F)(F)F)c1", "Potency": "inactive"},
      {"compound": "CC(C)NCCCC1(C(N)=O)c2ccccc2-c2ccccc21", "Potency": "inactive"},
      {"compound": "Oc1ccccc1-c1nnco1", "Potency": "inactive"},
      {"compound": "CN=C(N)NC(=O)Nc1c(C)cccc1C", "Potency": "inactive"},
      {"compound": "Cc1cc(=O)oc2cc(O[C@@H]3SC[C@@H](O)[C@H](O)[C@H]3O)ccc12", "Potency": "inactive"},
      {"compound": "CN1C(=O)c2ccccc2C1=O", "Potency": "inactive"},
      {"compound": "CCN1CCN(C(=O)N[C@@H](C(=O)N[C@@H]2C(=O)N3[C@@H]2SC(C)(C)[C@H]3C(=O)O)c2ccccc2)C(=O)C1=O", "Potency": "inactive"},
      {"compound": "O=C(C1CCCCC1)N1CC(=O)N2CCCc3ccccc3C2C1", "note": "(centres undefined)", "Potency": "inactive"}
    ]}
  ]
}
